Assay outcomes: PubChem BioAssay, National Center for Advancing Translational Sciences (NCATS)
ERK AVP inh: inhibitors of vasopressin-stimulated ERK signaling pathway; HEK293-V1b, vasopressin-stimulated pERK AlphaScreen; hit rate 0.99% among 72,000; Potency, µM (highest dose often 57.5 µM), actives largely listed as inhibitors; AID 995; note: nearly all actives have a fitted effect of over 55% in size
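Phosphorylated ERK1/2 detected via AlphaScreen bead proximity in lysates of V1b-expressing HEK293 cells given 25 nM vasopressin for 5 min after 30 min compound exposure (37 °C). AC50 from Hill equation; basal DMSO 0%, vasopressin 100%.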
ALOX15B inhib: inhibitors of human 15-lipoxygenase 2 (ALOX15B) | O15296 | purified 15hLO-2, xylenol orange hydroperoxide absorbance | Potency, µM (titrated, usually from 57.1 µM), usual class: inhibitors | hit rate 0.56% among 110,000; note: nearly all actives have a fitted effect of over 60% in size
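Purified human 15hLO-2 (50 nM) preincubated 15 min with compound, then 45 uM arachidonic acid for 90 min at RT in 25 mM Hepes pH 7.5, 0.01% Triton X-100. Hydroperoxide detected by Fe-xylenol orange; 573/405 nm absorbance ratio.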
15-hLO inh: inhibitors of human 15-lipoxygenase (ALOX15). P16050. purified 15hLO-1, xylenol orange hydroperoxide absorbance. Potency, µM (top dose mostly 57.1 µM), usual class: inhibitors. hit rate 1.4% among 74,000; note: nearly all actives have a fitted effect of over 55% in size
Target sequence (P16050 whole entry, looked up): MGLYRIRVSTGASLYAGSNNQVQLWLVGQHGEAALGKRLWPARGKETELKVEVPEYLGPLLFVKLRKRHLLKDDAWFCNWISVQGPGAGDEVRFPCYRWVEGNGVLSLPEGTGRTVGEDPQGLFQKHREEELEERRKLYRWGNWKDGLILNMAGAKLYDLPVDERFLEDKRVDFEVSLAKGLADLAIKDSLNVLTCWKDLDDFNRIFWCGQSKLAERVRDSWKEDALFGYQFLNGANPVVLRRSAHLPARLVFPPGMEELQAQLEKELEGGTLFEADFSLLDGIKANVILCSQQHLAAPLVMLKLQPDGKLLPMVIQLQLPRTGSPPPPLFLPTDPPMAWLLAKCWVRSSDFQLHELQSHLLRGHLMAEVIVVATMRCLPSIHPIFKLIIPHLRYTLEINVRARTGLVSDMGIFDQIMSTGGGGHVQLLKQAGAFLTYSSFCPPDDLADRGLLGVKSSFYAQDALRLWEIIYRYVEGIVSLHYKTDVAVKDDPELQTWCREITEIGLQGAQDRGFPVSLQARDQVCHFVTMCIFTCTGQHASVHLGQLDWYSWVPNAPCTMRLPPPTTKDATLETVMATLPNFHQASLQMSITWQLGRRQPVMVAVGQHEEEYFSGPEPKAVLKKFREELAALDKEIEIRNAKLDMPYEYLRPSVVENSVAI
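Purified human 15hLO-1 (40 nM final) in 25 mM Hepes pH 7.5, 0.01% Triton X-100 was preincubated with compound 15 min at room temperature, then reacted 6 min with 50 uM arachidonic acid; hydroperoxide detected by Fe-XO, 573/405 nm absorbance ratio.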
CRE Fsk mod: CRE-bla signaling modulation under forskolin stimulation | CHO CRE-bla reporter (cAMP response element driving beta-lactamase), forskolin EC10, beta-lactamase ratio | Potency, µM (doses to about 38.2 µM), most hits filed as activators | hit rate 2.5% among 71,000; active = well fitted activation curve with a large enough effect in the signal ratio, with a control signal flat, not every such curve was filed as active; inconclusive = small, poorly fitted or top-dose-only effect, or effect the other way, or a change in a side signal; the % refers to the signal ratio
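Reporter-gene assay: CHO cells with beta-lactamase behind cAMP responsive elements, co-treated with compound and EC10 NKH 477 for 3 hours at 37 degrees Celsius. Activity came from the 460/530 nm CCF4 emission ratio.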
Of the large screens only hits and unclear results are named; the others gave an inactive call. Most compounds without a hit are left out; they make up all but 3.2% or so of the library. Unless noted, calls come from the whole dose curve; as a rule, active = well fitted inhibition curve with a large enough effect; inconclusive = small, poorly fitted or top-dose-only effect; inactive = no such curve, though single readings can be large or run the other way.

COc1cc2cc(C(c3nnnn3C3CCCCC3)N(C)C3CCCCC3)c(=O)[nH]c2cc1OC (configuration not stated)	CRE Fsk mod 13µM
Cc1cc(C)cc(OCC(=O)Nc2ccc(N3CCCC3)cc2)c1	none (no result: ERK AVP inh, CRE Fsk mod)
Brc1cccc(-c2nnc(SCc3nc4ccccc4[nH]3)o2)c1	ERK AVP inh inconclusive, CRE Fsk mod 2µM
CC(C)(C)N1C(=O)[C@@H]2[C@H]3C(=CC[C@H]2C1=O)C(=O)[C@H]1O[C@H]1[C@H]3O	none (no result: ALOX15B inhib, CRE Fsk mod)
COC(=O)[C@@]1(Cc2ccccc2)[C@H]2c3cc(C(=O)N(C)C)n(C[C@H](O)CO)c3C[C@H]2CN1C(=O)c1ccccc1	none (no result: 15-hLO inh)
COc1ccc(Cl)cc1N1Cc2ccccc2C1	none (no result: ERK AVP inh, 15-hLO inh, CRE Fsk mod)
COc1ccc(C(=O)NCC(c2cccnc2)N2CCN(c3ccccc3OC)CC2)cc1OC (configuration not stated)	none (no result: ERK AVP inh)
Nc1c(C(=O)NC2CCCC2)c2nc3ccccc3nc2n1N	CRE Fsk mod 13µM
O=C(Nc1ccccc1N1CCOCC1)c1ccc(Br)o1	CRE Fsk mod inconclusive
CN1CCN(C(=O)c2nc3ccc(Cl)cc3[nH]2)CC1	15-hLO inh inconclusive (no result: CRE Fsk mod)
COc1ccc(-c2nc(C#N)c(N3CCCCCC3)o2)cc1OC	ERK AVP inh inconclusive, CRE Fsk mod 1.3µM
CC/C(C)=N/O	none
c1ccc2c(c1)oc1c(NCCN3CCOCC3)ncnc12	none
Cc1ccc(C(=O)N2CCN(c3ccc(Cl)cc3)CC2)cc1	none
c1ccc2[nH]c(CSc3nnc(-c4ccncc4)o3)nc2c1	CRE Fsk mod 4µM
COCCNc1ncnc2ccc(-c3ccc(C(=O)N(C)C)cc3)cc12	CRE Fsk mod inconclusive
Nc1c(NCCCN2CCOCC2)c2ccccc2oc1=O	15-hLO inh inconclusive
Cc1nc2c(C(=O)O)cnn2c(C)c1Cc1ccccc1F	none
O=C(c1ccccc1)c1ccc2n1CC[C@H]2C(=O)O	ERK AVP inh inconclusive
N=c1c(C(=O)NCc2ccco2)cc2c(=O)n3ccccc3nc2n1CCc1ccccc1	ERK AVP inh inconclusive, 15-hLO inh 13µM, CRE Fsk mod inconclusive
CCn1c(SCC(=O)Nc2nc3c(s2)CCCC3)nnc1-c1ccccc1	ERK AVP inh 32µM, CRE Fsk mod inconclusive
Cc1ccc(/C=c2\sc3nc(-c4cccs4)nn3c2=O)o1	15-hLO inh 13µM
C=CCOC(=O)c1[nH]c2c(c1C)C(=O)CC(c1ccco1)C2 (configuration not stated)	ERK AVP inh inconclusive, CRE Fsk mod 0.5µM
CC(N=C1NS(=O)(=O)c2ccccc21)c1ccccc1 (configuration not stated)	ERK AVP inh inconclusive
CCc1ccc(C2C(C#N)=C(N)SC(N)=C2C#N)cc1	ALOX15B inhib inconclusive, 15-hLO inh 0.63µM, CRE Fsk mod inconclusive
CN(C)c1ccc(-c2nn3c(-c4ccccc4Cl)nnc3s2)cc1	CRE Fsk mod 2.5µM
CSc1ncccc1C(=O)OCC(=O)Nc1cc(C(F)(F)F)ccc1N1CCOCC1	CRE Fsk mod 13µM
CC[C@H]1CN(C)[C@H]2Cc3c([nH]c4ccccc34)C(=O)C[C@H]1[C@H]2C(=O)OC	none
Cc1c(N/C=C/C(=O)c2cccs2)c(=O)n(-c2ccccc2)n1C	15-hLO inh 25µM
COc1ccc(OC)c(S(=O)(=O)N2CCC(C(=O)Nc3cccc(C(F)(F)F)c3)CC2)c1	ERK AVP inh 15.8µM, CRE Fsk mod inconclusive
CC(C)COC(=O)c1cc(-c2ccc(/C=N/n3cnnc3)o2)ccc1Cl	none
N#CC1=C(N)SC(N)=C(C#N)C1c1ccc(C(F)(F)F)cc1	ALOX15B inhib 13µM, 15-hLO inh inconclusive
CCCCC/C=C\C/C=C\CCCCCCCC(=O)O	15-hLO inh 0.16µM
CNc1ccnc(-c2ccccc2C)n1	none
Cc1nc(SCC(=O)NCc2ccco2)c2oc3ccccc3c2n1	CRE Fsk mod inconclusive
CCCCCSc1nc2c(c(=O)[nH]c(=O)n2C)n1CCc1ccccc1	CRE Fsk mod 2.5µM (no result: ERK AVP inh)
CCOc1ccc2nc(NC(=O)c3ccoc3C)sc2c1	15-hLO inh 4µM, CRE Fsk mod inconclusive
COc1ccc2[nH]cc(CCNc3ccnc(-c4ccc(C(=O)N(C)C)cc4)n3)c2c1	CRE Fsk mod 2.5µM
Clc1ccccc1-c1nnc2sc(-c3cccs3)nn12	none
CC(C)[C@H]1COC(c2cc(Cl)cc(Cl)c2)=N1	none (no result: ERK AVP inh, 15-hLO inh, CRE Fsk mod)
Cc1ccc(CSC2=Nc3ccccc3C3=NC(CCC(=O)NCc4ccco4)C(=O)N23)cc1 (configuration not stated)	15-hLO inh inconclusive, CRE Fsk mod inconclusive
CCOC(=O)CSc1cc(=O)n(CC)c2ccccc12	none (no result: ERK AVP inh, 15-hLO inh, CRE Fsk mod)
COc1cc2cc(C(=O)Nc3ccccc3)c(N)nc2cc1OC	15-hLO inh inconclusive, CRE Fsk mod 3.2µM
COc1cc(-c2nnc(SCC(=O)c3ccc(C)cc3)o2)cc(OC)c1OC	CRE Fsk mod 2.5µM
COc1ccccc1CNC(=O)CCCOc1cc(=O)n(C)c2ccccc12	none (no result: ERK AVP inh, 15-hLO inh, CRE Fsk mod)
Cc1ccc(C2C(C#N)=C(N)SC(N)=C2C#N)o1	ALOX15B inhib inconclusive, 15-hLO inh 6.3µM
C=CCn1c(=N)c(C(=O)NCCCOC)cc2c(=O)n3cccc(C)c3nc21	ERK AVP inh inconclusive, 15-hLO inh 1.3µM, CRE Fsk mod 13µM
CCOC(=O)CCN1C(=O)[C@H]2[C@H]3[C@H](O)[C@H](O)C/C(=N/OC[C@@H](O)COCc4ccco4)[C@H]3CC[C@@H]2C1=O	none (no result: ALOX15B inhib, CRE Fsk mod)
COc1cccc(-c2nc(N(C)Cc3ccco3)c3ccccc3n2)c1	15-hLO inh 10µM, CRE Fsk mod inconclusive
COc1cc2c(cc1OC)-c1nncn1C(C)(C)C2	CRE Fsk mod 13µM
COc1ccc2[nH]cc(CCNc3cc(-c4ccc(C(=O)N(C)C)cc4)ncn3)c2c1	CRE Fsk mod inconclusive
CC(C)CN1CC2(CCN(C(=O)c3ccco3)CC2)C1	none
COc1ccccc1CN1CCC2(CC1)CCN(C(=O)c1csnn1)CC2	none
CCOc1ccc(-n2c(-c3ccco3)n[nH]c2=S)cc1	ALOX15B inhib inconclusive, 15-hLO inh 32µM
Cc1ccc(C)n1-c1ccc(N2CCOCC2)cc1	ERK AVP inh inconclusive, 15-hLO inh 2.5µM
COc1ccc(C(=O)N2CCC3(CCCN(c4ncccn4)C3)CC2)cc1	none
COc1ccc(CCn2c(C)cc(C(=O)CSc3nnc(N)s3)c2C)cc1	ERK AVP inh 20µM
Cc1noc(C)c1CSc1nc2sc3c(c2c(=O)n1C)CCCC3	none (no result: ERK AVP inh, 15-hLO inh, CRE Fsk mod)
